Source: PubChem BioAssay (NCI)
About 83,000 compounds went through this panel and 20% of them were active in at least one assay; those are over-represented in the sample as a whole.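 Treatment: one concentration, 48 hours, 96-well format. Scoring: percent growth, with anything below 10 considered active.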 Active and inactive are the calls of the source.

Legend:
Assay in all cases: NCI-60 one-dose screen, 48 h (100 = growth as untreated, 0 = no growth, -100 = all killed)
Settings in all cases: 10 µM
[1] = system: HT29 colon
[2] = system: SNB-75 CNS
[3] = system: SNB-19 CNS
[4] = system: U251 CNS
[5] = system: PC-3 prostate
[6] = system: SK-MEL-5 melanoma
[7] = system: UACC-62 melanoma
[8] = system: LOX IMVI melanoma
[9] = system: SK-MEL-28 melanoma
[10] = system: SK-MEL-2 melanoma

Measured: growth

COc1ccc(-c2cc(/C=C3\C(=O)Nc4ccc(Cl)cc43)[nH]n2)cc1OC
inactive: [1] 93.5% | [2] 64.2% | [3] 90.9% | [4] 95.2% | [5] 88.4% | [6] 73% | [7] 95.9% | [8] 90.5% | [9] 99.3% | [10] 99.5%

CN(C)CCCn1c(=O)c2ccccc2c2cnc3[nH]ccc3c21
active: [1] -9.52% | [4] 8.32% | [5] -9.22% | [7] -20.2% | [8] 1.3% | [10] -8.38%
inactive: [2] 26.5% | [3] 13.6% | [6] 10.3% | [9] 21.1%

COc1cc(CNc2ccccc2C(=O)N2CCN(C(=O)c3cc(-c4cc(OC)c(OC)c(OC)c4)n4nc(-c5ccccc5)cc4n3)CC2)cc(OC)c1OC
inactive: [1] 12.9% | [2] 33.5% | [3] 64.1% | [4] 35.2% | [5] 26.9% | [6] 16.5% | [7] 27% | [8] 35.7% | [9] 53%
active: [10] -0.722%

COc1ccc(-c2ccc(-c3ccc(C(=N)N)cn3)o2)cc1
inactive: [1] 14.1% | [2] 61.1% | [3] 91.5% | [4] 76.3% | [5] 68.3% | [6] 72.3% | [7] 89.7% | [8] 61.8% | [9] 86.5% | [10] 99.5%

CCN(CC)CCC(CNc1c(C)cnc2cc(Cl)ccc12)c1ccc(Cl)cc1 (stereo not given)
inactive: [1] 14.8% | [2] 65.3% | [3] 68.1% | [4] 48.6% | [5] 55.9% | [8] 33.6% | [10] 92.8%
active: [6] -94.2% | [7] -28.8% | [9] -88.8%

COc1cc(Cc2cc(-c3ccc(Cl)cc3)n[nH]c2=O)ccc1O
inactive: [1] 110% | [2] 70.8% | [3] 86.2% | [4] 108% | [5] 105% | [6] 80.7% | [7] 96.4% | [8] 115% | [9] 122% | [10] 117%

O=C(CCCCC(=O)Nc1ccc2c(c1)/C(=C/c1ccc[nH]1)C(=O)N2)NO
inactive: [1] 68.7% | [2] 47.7% | [3] 83% | [4] 69.3% | [5] 80.1% | [6] 65% | [7] 68.5% | [8] 94.4% | [9] 60.4% | [10] 59.4%

Nc1nc(Nc2ccccc2)n[nH]1
inactive: [1] 105% | [2] 90.6% | [3] 94.6% | [4] 100% | [5] 116% | [6] 106% | [7] 90.7% | [8] 100% | [9] 109% | [10] 103%

COc1ccc(Cl)cc1-n1nnc(-c2nc3ccccc3[nH]2)c1N
inactive: [1] 47.2% | [2] 32.5% | [3] 77% | [4] 53.2% | [5] 89.2% | [6] 95.9% | [7] 104% | [8] 77.4% | [9] 100% | [10] 93.2%

CCOCC(=O)C(C#N)c1ccc(Cl)c(Cl)c1 (stereo not given)
inactive: [1] 104% | [2] 78.2% | [3] 107% | [4] 94.7% | [5] 87% | [6] 96% | [7] 95.4% | [8] 100% | [9] 100% | [10] 115%

CCN(CC)CCOc1nc2cc(OC)c(OC)cc2c2c1-c1ccc(OC)cc1C2=O
inactive: [1] 40.4% | [2] 56.5% | [3] 73.4% | [4] 60% | [5] 81.8% | [6] 91% | [7] 78.9% | [8] 30.4% | [9] 112% | [10] 74.2%

COc1ccc(Cn2c(C(N)=O)cc3c2-c2nc(N)ncc2CCC3)cc1
inactive: [1] 93.2% | [2] 97.2% | [3] 102% | [4] 99.3% | [5] 99.3% | [6] 98.7% | [7] 95.4% | [8] 107% | [9] 99.2% | [10] 105%

CC1(C)CCC(=NNC(N)=S)CC1
inactive: [1] 95.1% | [2] 88.2% | [3] 108% | [4] 105% | [5] 109% | [6] 111% | [7] 103% | [8] 89% | [9] 115% | [10] 130%
